Screening results as filed in PubChem BioAssay.
Only some compounds are listed: those with a hit (about 6.6% of all), similar ones and a draw of the others.
HepG2 viability = qHTS for Inhibitors of TGF-b: Cytotox Counterscreen. HepG2 CAGA-GFP viability, ATP luminescence, 18 h. Potency, µM (series often up to 46.1 µM), inactives show at the highest dose activity change, negative = cytotoxicity, hits mostly cytotoxic. 410,000 compounds, 0.76% hits. AID 588856, 2011
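HepG2 CAGA-GFP cells (1000/well, DMEM with 1% FBS) received compound, then TGF-beta at 500 pg/mL final, and were incubated 18 hours at 37 degrees C. Viability was read by CellTiter-Glo luminescence. Media-only wells were set as complete cell-killing and DMSO as no toxicity.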
KB-V1 cytotox = qHTS assay for MDR1-selective chemotherapeutics: Primary screen using the drug-selected MDR subline cells KB-V1 | Potency, µM (series often up to 46.1 µM), actives largely listed as cytotoxic | AID 1347076, 2019 | 400,000 compounds, 3.4% hits | KB-V1 MDR cells viability, CellTiter-Glo, 72 h; note: % is set by controls: 0 for no effect and ±100 for the full control effect; nearly all actives have a fitted effect of over 60% in size
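KB-V1 MDR subline cells in DMEM (phenol-red free, 10% FBS) exposed to compounds in qHTS concentration series for 72 h at 37 degrees C. Viability read by CellTiter-Glo luminescence; concentration-effect curves fitted after normalization and correction.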
KB-3-1 tox = qHTS assay for MDR1-selective chemotherapeutics: Primary screen using the parental adenocarcinoma cell KB-3-1; KB-3-1 viability, CellTiter-Glo ATP luminescence, 72 h; Potency, µM (doses to about 46.1 µM), usual class: cytotoxic; 400,000 compounds, 1.4% hits; note: % is set by controls: 0 for no effect and ±100 for the full control effect; nearly all actives have a fitted effect of over 60% in size
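72 h, 37 °C compound treatment of KB-3-1 parental cells; CellTiter-Glo added, 10 min, luminescence read. Data corrected against DMSO-only plates and normalized before curve fitting.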
TGFb SMAD3 inh = qHTS for Inhibitors of TGF-b | HepG2 CAGA-GFP TGF-b/SMAD3 reporter, GFP fluorescence, 18 h; TGF-beta stimulated, 500 pg/mL final | AID 588855, 2011 | Potency, µM (series often up to 46.1 µM), without a hit: top-dose activity, negative = inhibition, actives largely listed as inhibitors | 410,000 compounds, 1.2% hits; note: % is set by controls: 0 for no effect and ±100 for the full control effect; nearly all actives have a fitted effect of over 65% in size
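Smad-responsive CAGA-GFP expression was quantified in HEPG2 cells exposed to compounds and 500 pg/mL final TGF-beta for 18 h at 37 degrees C; unstimulated wells defined full inhibition.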
HT1080 IDH1KD tx = qHTS for induction of synthetic lethality in tumor cells producing 2HG: qHTS for the HT-1080-IDH1KD cell line; HT-1080 IDH1 knockdown viability, ATP luminescence, 48 h; Potency, µM (top dose mostly 46.1 µM), without a hit: top-dose activity, negative = toxicity, hits mostly cytotoxic; 360,000 compounds, 2% hits; AID 686971, 2013;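 note: 0% = DMSO wells and -100% = cell-free medium wells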
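Using the IDH1-knockdown HT-1080 line run in the same batch and compound series as the NT line, viability after 48 h at 37 °C was determined by CellTiter-Glo luminescence and expressed as % activity.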
HT1080NT lethal = qHTS for induction of synthetic lethality in tumor cells producing 2HG: qHTS for the HT-1080-NT fibrosarcoma cell line. HT-1080-NT fibrosarcoma viability, CellTiter-Glo ATP luminescence, 48 h. 360,000 compounds, 1.6% hits. AID 686970, 2013. Potency, µM (series often up to 46.1 µM), for the others: at the highest dose activity, negative = less viability, most hits filed as cytotoxic;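 note: NT is the 2HG producing partner of a matched IDH1 knockdown line; 0% = DMSO-treated cells and -100% = media-only wells without cells; nearly all actives have a fitted effect of over 55% in size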
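Viability by CellTiter-Glo luminescence after 48 h compound exposure at 37C of HT-1080-NT cells (750/well, RPMI, 5% FBS). % activity scaled between DMSO wells and medium-only wells, then curve-fitted and categorized by curve class.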
The depositor's hits bear a star; i = inactive; ? = inconclusive; . = no result shown. Calls come from the whole dose curve; as a rule, active = well fitted curve in the direction sought with a large enough effect; inconclusive = small, poorly fitted or top-dose-only effect, or another doubt; inactive = no such curve, though single readings can be large; an effect the other way counts as inactive or inconclusive. Potency is the fitted concentration of half-maximal effect.

SMILES	HepG2 viability	KB-V1 cytotox	KB-3-1 tox	TGFb SMAD3 inh	HT1080 IDH1KD tx	HT1080NT lethal
CN1CCN(c2cccc(Nc3nn4c(=O)c5ccc(F)cc5nc4s3)c2)CC1	.	i	i	.	.	.
Cc1cccc(N2CCN(C(=O)Cn3ncc4c3-c3cc(C)ccc3OC4)CC2C)c1 (configuration not stated)	-30%	i	i	?	.	.
CCn1ccc2cc(S(=O)(=O)N3CCCN(C(=O)Nc4cccc(Cl)c4)CC3)ccc21	-26%	10µM*	?	?	.	.
CCCN1CNc2c(c(=O)[nH]c(=S)n2CCc2cc(OC)ccc2OC)C1	.	.	.	.	20%	6%
S=C(NCCc1ccccn1)Nc1cccc(Cl)c1	-3%	21µM*	i	-2%	21%	17%
COc1cc(OC)cc(-n2nnnc2SCC(=O)N2CCCC2)c1	6%	i	i	-8%	8%	10%
CSC[C@H]1CN(c2ccccc2)C(=O)[C@@H]1CC(=O)Nc1ccccc1	-4%	i	i	18%	5%	12%
CCOC(=O)CNC(=O)C1(/C=C/c2ccccc2)CC(=O)N1c1ccc(C)cc1 (configuration not stated)	-14%	i	?	0%	-23%	-25%
CC(=O)c1ccc(OCCCC(=O)Nc2ccc(C)c(S(=O)(=O)N3CCCCC3)c2)cc1	10%	?	i	?	-10%	?
CCc1cccc(NC(=O)CNS(=O)(=O)c2ccc3nc(C)sc3c2)c1	-23%	.	.	.	.	.
COc1ccc(CNC(=O)CCc2nc(-c3ccc(C)cc3)no2)c(OC)c1	-14%	?	i	-4%	.	.
O=C(Nc1cc(Cl)ccc1O)c1snnc1-c1ccccc1	-5%	8.2µM*	18µM*	?	?	-3%
COc1ccc(NS(=O)(=O)c2cc(N/C(=N\S(=O)(=O)c3ccccc3)c3ccc(F)cc3)ccc2Cl)cc1	0%	21µM*	21µM*	?	?	?
Cc1c(C(=O)N(C)Cc2nc3ccccc3c(=O)[nH]2)oc2ccccc12	-7%	8.2µM*	18µM*	9%	?	-22%
c1ccc(CSc2nnc(C3CCNCC3)o2)cc1	-17%	i	i	-1%	.	.
CCc1ccc(S(=O)(=O)NCc2ccc3c(c2)CCN3C(=O)c2ccc(C)cc2)cc1	-21%	.	.	-47%	.	.
CC(=O)c1ccc(NC(=O)C(C)OC(=O)/C=C/c2ccco2)cc1 (configuration not stated)	3%	?	?	-7%	?	16µM*
Cc1[nH]c2c(C)cccc2c1CCNS(=O)(=O)c1cccc([N+](=O)[O-])c1	-3%	23µM*	?	-8%	-8%	-15%
CC(C)Cn1c(/C=N/Nc2nc3ccccc3[nH]2)nc2ccccc21	-18%	?	16µM*	?	?	?
O=Nc1c(O)n(Cc2ccc(Cl)cc2)c2ccccc12	-57%	i	i	-15%	?	?
CCOc1ccc(-c2nc(SC(C(C)=O)C(=O)N(C)C)c3c(=O)n(C)c(=O)n(C)c3n2)cc1 (configuration not stated)	6%	?	i	3%	.	.
Cn1c(C(=O)OC(C(=O)NCc2ccco2)c2ccncc2)cc2sccc21 (configuration not stated)	-28%	3.7µM*	i	-7%	-2%	2%
Cc1ccc2[nH]c(C)c(/C=C/c3cc[n+](C)cc3)c2c1	-10%	i	2.1µM*	110%	?	?
CCN(CC)C(=O)c1c(NC(=O)c2ccccc2F)sc2c1CCC(C(C)(C)C)C2 (configuration not stated)	-24%	i	i	0%	.	.
NS(=O)(=O)c1ccc(CCNCc2ccccc2OCc2ccc(Cl)cc2)cc1	-91%	i	?	?	15µM*	23µM*
SMILES	HepG2 viability	KB-V1 cytotox	KB-3-1 tox	TGFb SMAD3 inh	HT1080 IDH1KD tx	HT1080NT lethal
O=C(Nc1ccccc1N1CCN(C(=O)c2ccccc2)CC1)c1cc(Br)ccc1Cl	-20%	23µM*	?	9%	-23%	-15%
CCc1nnc(N/N=C/c2ccc(N3CCC(C)CC3)c([N+](=O)[O-])c2)n1N	11µM*	?	i	10µM*	33µM*	?
O=C(Nc1cccc(-c2csc(Nc3cccc(C(F)(F)F)c3)n2)c1)c1cc([N+](=O)[O-])cc(C(F)(F)F)c1	0%	i	i	-9%	-5%	-2%
CCN(C1CCCCC1)S(=O)(=O)CCNC(=O)c1ccccc1	4%	4.1µM*	i	-10%	15%	8%
CCCCC[C@@H](C)N1C[C@@H](COCc2ccccc2)Oc2cc(N3CC[C@@H](N(C)C)C3)ccc2S1(=O)=O	.	21µM*	?	.	18µM*	21µM*
Cc1ccc(NC(=O)c2cc(S(=O)(=O)NC3CCCCCC3)ccc2F)cc1F	13µM*	?	i	?	.	.
Nc1ncc(-c2ccccc2)c(-c2ccc(OCc3ccccc3)cc2O)n1	18µM*	i	?	?	?	?
CC1=C(C(=O)N(C(C)C)C(C)C)CC(CC(=O)NC(c2ccccc2)c2ccccc2)C(=O)N1CCCN1CCCC1=O (configuration not stated)	-1%	i	i	-11%	5%	23%
c1ccc(Cn2c(-c3cncs3)nc3ccccc32)cc1	-17%	i	i	-19%	0%	2%
COCCCNC(=O)c1ccc(Cn2c(=O)c3ccccc3n(Cc3ccccc3C)c2=O)cc1	-32%	?	?	-30%	16µM*	?
Cc1ccc2occ(CC(=O)Nc3ccc(S(N)(=O)=O)cc3)c2c1	-5%	i	i	1%	.	.
Cc1cc(C)c(NC2=CC(=O)CC(C)(C)C2)c(C#N)c1	-8%	23µM*	i	14%	-23%	6%
CCOc1ccccc1CN(CCc1ccc2c(c1)OCO2)Cc1cccc(OC)c1OC	-21%	?	i	?	.	.
CCOc1ccc(CCNC(=O)Cn2cccc2C(=O)c2ccccc2C)cc1OCC	0%	4.6µM*	i	-14%	17%	9%
COc1cc2sc(-c3ccccc3OC)c(-c3ccc(OCCN4CCCCC4)cc3)c2cc1OC	16µM*	?	?	?	?	?
Cc1ccc(S(=O)(=O)N2CCN(CC(=O)NC3CCCc4ccccc43)CC2)cc1C (configuration not stated)	0%	?	?	?	-15%	-3%
